VDR inh – vitamin D3 receptor (human) inhibition; AID 504847; Potency, µM, without a hit: max response, negative = inhibition, most hits filed as inhibitors; P11473; hit rate 0.93% among 400,000; VDR-SRC2-3 peptide fluorescence polarization, 2 h
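FP read-out; VDR + SRC2-3 coactivator peptide; 23 nl compound by pintool; 2 h RT incubation; reagents held at 4 deg C, protected from light.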
TDP1 cell CPT – growth inhibition of DT40 Tdp1-/-;hTDP1 cells with camptothecin (screen for TDP1 inhibitors) | chicken DT40 Tdp1-/-;hTDP1 cells + 20 nM CPT, ATP luminescence, 48 h | Potency, µM (series often up to 46.2 µM), without a hit: at the highest dose activity change, negative = growth inhibition, most hits filed as inhibitors | hit rate 12% among 420,000 | AID 686979; also: nearly all actives have a fitted effect of over 55% in size
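Cell growth measured by CellTiter-Glo luminescence after a minimum 48 h, 37 C compound exposure with 20 nM CPT in Tdp1-knockout DT40 cells stably expressing hTDP1, seeded 400/well; qHTS titration format.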
GCN5L2 inh – blocks human GCN5L2 histone acetyltransferase | GCN5L2 HAT assay, ThioGlo1 CoA-SH fluorescence | Potency, µM (series often up to 58.9 µM), without a hit: top-dose activity change, negative = inhibition, hits mostly inhibitors | hit rate 0.21% among 390,000 | Q92830
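ThioGlo1-coupled HAT assay: 20nM GCN5L2, 70uM acetyl-CoA, 75uM H3(1-25) peptide, pH 7.5. Fluorescence read at 340/540nm at start and after 20 min at room temperature.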
TDP1 inh – TDP1 (human) enzyme inhibition. Q9NUW8. recombinant TDP1, AlphaScreen DNA substrate cleavage. Potency, µM (doses to about 130 µM), for inactives: at the top dose activity change, negative = inhibition, hits mostly inhibitors. hit rate 0.28% among 350,000; also: nearly all actives have a fitted effect of over 40% in size
Target sequence (Q9NUW8 whole entry, looked up): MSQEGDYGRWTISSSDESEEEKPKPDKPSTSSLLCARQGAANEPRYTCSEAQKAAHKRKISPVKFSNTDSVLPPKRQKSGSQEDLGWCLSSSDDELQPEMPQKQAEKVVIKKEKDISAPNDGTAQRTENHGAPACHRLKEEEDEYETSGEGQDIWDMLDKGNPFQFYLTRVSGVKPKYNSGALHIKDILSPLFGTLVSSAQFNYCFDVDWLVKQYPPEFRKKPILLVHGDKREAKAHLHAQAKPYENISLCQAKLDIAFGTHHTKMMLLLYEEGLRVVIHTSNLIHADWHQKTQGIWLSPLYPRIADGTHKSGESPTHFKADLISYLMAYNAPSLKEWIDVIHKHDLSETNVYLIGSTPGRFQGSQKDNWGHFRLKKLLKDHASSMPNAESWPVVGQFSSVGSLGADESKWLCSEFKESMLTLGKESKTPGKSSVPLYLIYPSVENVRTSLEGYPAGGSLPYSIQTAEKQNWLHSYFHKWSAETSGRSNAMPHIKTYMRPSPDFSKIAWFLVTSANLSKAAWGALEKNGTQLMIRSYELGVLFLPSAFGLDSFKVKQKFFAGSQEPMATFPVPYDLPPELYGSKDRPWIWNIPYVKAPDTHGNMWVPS
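E. coli-derived human Tdp1, 1 nM final. Cpd preinc 15 min RT; substrate 15 nM final, 5 min RT; AS bead mix 10 ug/ml final, 10 min RT. Signal loss = tyrosine-FITC cleavage. No-enzyme wells = max signal.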
PLK1 PBD inh – blocks phosphopeptide binding to human PLK1 polo-box domain; Plk1 PBD binding of FITC phosphopeptide, fluorescence polarization; P53350; Potency, µM, for inactives: max response, negative = inhibition, hits mostly inhibitors; hit rate 2.8% among 360,000; also: series mostly up to about 57 µM; nearly all actives have a fitted effect of over 65% in size
DT40 TDP1 no CPT – qHTS for Inhibitors of human tyrosyl-DNA phosphodiesterase 1 (TDP1): qHTS in cells in absence of CPT; DT40 Tdp1-/- hTDP1 cells, no CPT, ATP luminescence, 48 h; Potency, µM (series often up to 46.2 µM), without a hit: at the top dose activity change, negative = growth inhibition, hits mostly inhibitors; hit rate 15% among 420,000; also: nearly all actives have a fitted effect of over 55% in size
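Growth of hTDP1-complemented DT40 Tdp1-knockout cells is measured by ATP luminescence after at least 48 hr compound exposure at 37 °C, with DMSO substituting for the 20 nM CPT used in the parallel screen.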
* marks the source's active call; other numbers are inactive results; ? = inconclusive; . = no result given; [ ] = another dose, or the depositor's remark. Compounds with a hit are over-represented: about 18% of the library has one in this group of screens. Calls follow the shape of the dose curve; as a rule, active = well fitted curve in the direction sought with a large enough effect; inconclusive = small, poorly fitted or top-dose-only effect, or another doubt; inactive = no such curve, though single readings can be large; an effect the other way counts as inactive or inconclusive. % is scaled to controls: 0 for no effect and ±100 for the full control effect; potency is read from the fitted curve at half-maximal effect.

SMILES | VDR inh | TDP1 cell CPT | GCN5L2 inh | TDP1 inh | PLK1 PBD inh | DT40 TDP1 no CPT
O=C(NCCN1CCCC1=O)C1CCC(=O)N(CCc2cccc(F)c2)C1 (stereo not given) | -2% | 5% | ? | 4%[56.1 µM] | 0% | 11%
CCN(CC)c1ccc(N=Cc2cc(Br)ccc2O)cc1 | ? | 16µM* | -5% | 8% | -5% | ?
COc1cc(OC)c(OC)cc1CN(C)CC1CCCN(CCc2ccccc2F)C1 (stereo not given) | -19% | 15µM* | 0% | 2% | -21% | ?
CCn1c(-c2ccco2)nc2ccccc21 | -8% | -11% | -8% | 10% | -20% | ?
Cc1cc(O)c(Sc2ncn[nH]2)cc1NS(=O)(=O)c1ccc(Cl)cc1 | -2% | -23% | -6% | 0% | 1% | -1%
O=C(c1ccccc1F)N1CCN(c2ccc([N+](=O)[O-])c(NCC3CCCO3)c2)CC1 (stereo not given) | -9% | ? | 2% | 4% | -6% | 18µM*
Cc1c(C)c2c(c(C)c1OC(=O)c1cccnc1)CC[C@@](C)(CCC[C@H](C)CCC[C@H](C)CCCC(C)C)O2 | 1% | -3% | 7% | 2% | . | -7%
CCC(=O)Nc1c(C#N)c2nc3ccccc3nc2n1-c1ccc(C)cc1 | -10% | -7% | . | . | -22% | -3%
CN(Cc1nc(-c2ccccc2)no1)C1CCOCC1 | -20% | -3% | 3% | . | -7% | 7%
Cc1ccc2nc(SCc3nc(-c4ccc(Cl)cc4)no3)[nH]c2c1 | -4% | 16µM* | -12% | 3% | . | 23µM*
O=C(NCc1ccc(F)cc1)c1ccc(NC(=O)N2CC3CCCN3c3ccccc32)cc1 (stereo not given) | 24% | 16µM* | -9% | 8% | . | 12µM*
O=C(c1ccc(C23CC4CC(CC(C4)C2)C3)o1)N1CCOCC1 | 7% | ? | -22% | 1% | -6% | 23µM*
Cc1nc2c(Br)cc(Br)cc2c(=O)n1-c1ccccc1NC1OCC(O)C(O)C1O (stereo not given) | 5% | 7.3µM* | . | . | -5% | 8.2µM*
COc1ccc(C(=O)N2CCN(c3ncccn3)CC2)cc1 | 9% | -5% | -5% | . | -2% | 1%
Cc1ccc(CN(C(=O)COc2ccc(C(C)C)cc2)C2CCS(=O)(=O)C2)o1 (stereo not given) | -3% | 15µM* | 0% | 9% | . | 18µM*
COc1cc(C(=O)Nn2cnnc2)ccc1OC(F)F | 9% | 4% | 12% | . | -2% | 20%
Cc1ccccc1CNC(=O)c1ccc(CS(=O)Cc2ccc(Cl)cc2)o1 (stereo not given) | 8% | ? | -3% | 3% | . | ?
CCn1cc(C(=O)NCc2ccc(Cl)cc2)c(=O)c2cc(S(=O)(=O)N(C)C3CCCCC3)ccc21 | 10% | ? | -7% | 0% | . | ?
COc1cccc(-c2n[nH]c3c2C(c2ccccn2)N(C)C3=O)c1 (stereo not given) | -7% | -3% | -8% | 9% | . | -3%
Cc1ccc(NS(=O)(=O)c2ccc(C(=O)N3CCCCCCC3)cc2)cc1 | -13% | 23µM* | -1% | 1% | -15% | ?
Cc1cccc(NC(=O)CSc2ncnc3sc(C)c(C)c23)n1 | 30% | 16µM* | -16% | . | -15% | 18µM*
CC(C)OC(=O)N(C)C[C@@H]1OCc2cnnn2CCCC(=O)N([C@@H](C)CO)C[C@H]1C | . | 14% | . | . | -22% | 4%
COc1cccc(C(=O)Nc2cccc(-c3nc4ncccn4c3C)c2)c1 | 3% | ? | -13% | 3% | . | ?
CCC(C)n1c(NC(=O)c2ccccc2)c(C#N)c2nc3ccccc3nc21 (stereo not given) | ? | 18µM* | -18% | -5% | 17% | 13µM*
CC(C)(C)OC(=O)CC(=O)NNC(=O)c1cc2ccccc2[nH]1 | . | . | . | -1% | . | .
SMILES | VDR inh | TDP1 cell CPT | GCN5L2 inh | TDP1 inh | PLK1 PBD inh | DT40 TDP1 no CPT
CC(=O)N1CCOc2ccc(S(=O)(=O)NC[C@H]3O[C@@H](n4ccc(=O)[nH]c4=O)[C@H](O)[C@@H]3O)cc21 | -18% | 2% | . | . | -12% | 0%
CC(C)Oc1cccc(C(=O)Nc2ccc(Br)cc2F)c1 | -7% | ? | -6% | 5% | -10% | 16µM*
COc1ccc(-n2cnc3cc(NCc4cccs4)ccc32)cc1 | -10% | ? | -2% | 12% | 27µM* | ?
COc1ccc(Nc2nc(N)nc(CN3CCOCC3)n2)cc1 | -23% | -30% | -4% | 0% | ? | ?
COC(=O)[C@@H]1CCCN1C(=O)c1c(OC)cc(=O)n2c1CCN(Cc1cc(OC)ccc1F)CC2 | . | -2% | . | . | . | -23%
OCCNc1nc(N2CCN(c3ccccc3)CC2)nc2ccccc12 | 9% | 23µM* | -15% | 9% | 4% | ?
OCCn1c(C(F)(F)F)nc2ccccc21 | 4% | -3% | -5% | 0% | -3% | -15%
Cc1cc(Cl)ccc1NC(=O)CCS(=O)(=O)c1cc2c(cc1C)NC(=O)CO2 | -6% | -19% | -18% | 2% | . | -27%
O=c1[nH]c2cc3ccccc3cc2nc1C(F)(F)F | -3% | -11% | 0% | -3% | -18% | -1%
CC(=O)OC[C@H]1O[C@@H](ON=C(C)C)[C@H](OC(C)=O)[C@@H](OC(C)=O)[C@H]1OC(C)=O | . | . | . | 2%[21 µM] | . | .
COC(=O)c1ccc(Cn2c(SCc3ccccc3)nc3ccncc32)cc1 | 9% | ? | -4% | 7% | . | 21µM*
CCCCC(=O)N(Cc1ccc(-c2ccccc2-c2nn[nH]n2)cc1)[C@@H](C(=O)O)C(C)C | . | -18% | . | . | . | -21%
Cn1ccsc1=NC(=O)c1ccc(S(C)(=O)=O)c([N+](=O)[O-])c1 | 2% | 4.6µM* | ? | 3% | -9% | 4.6µM*
CC(=O)Oc1ccc(C#C/C=C2\c3ccccc3C(=O)N2c2ccccc2)cc1 | 0% | 23µM* | -6% | 4% | 17% | 21µM*
Cc1ccc2c(c1)cc1c(=O)n(CC(=O)NC3CCCCC3)nc(C)n12 | 16% | -10% | 1% | 6% | . | -14%
CCS(=O)(=O)N1Cc2ccccc2CC1C(=O)N1CCN(c2cccc(C)c2C)CC1 (stereo not given) | -11% | ? | -3% | 4% | -3% | 15µM*
CCCSC1=NC2(CCN(C(=O)NC3CCCCC3)CC2)N=C1c1ccc(OC)cc1 | -1% | 23µM* | -6% | 2% | . | 23µM*

From PubChem
